# Assay results published in PubChem BioAssay (NCI).
# About 79,000 compounds went through this panel and 15% of them were active in at least one assay; those are over-represented in the sample as a whole. A number with no mark means an inactive call. The source made the active and inactive calls. No stated cut-off is given here; in the data, active means growth inhibition above about 70%; inactive means the rest.
# How the values were obtained:
# [1] = NCI Yeast Anticancer Drug Screen. Data for the rad50 strain (AID 155);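 further: 0% = growth of vehicle-only cultures of the same strain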; conditions: S. cerevisiae rad50 strain growth inhibition; at 50.0 µM; stronger effect = higher value
# Outline: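 Readout: growth inhibition relative to vehicle-treated cultures. Compound exposure was carried out in a genetically defined yeast strain deficient in DNA damage repair.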
# [2] = NCI Yeast Anticancer Drug Screen. Data for the mec2-1 strain (AID 157); conditions: S. cerevisiae mec2-1 strain, at 50.0 µM, stronger effect = higher value
# Outline: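 Readout is yeast growth inhibition, normalised to vehicle-treated controls, in the mec2-1 strain exposed to compound.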
# [3] = NCI Yeast Anticancer Drug Screen. Data for the sgs1 mgt1 strain (AID 161);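 further: 0% = growth of cultures given vehicle only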; conditions: S. cerevisiae sgs1 mgt1 strain, at 50.0 µM, stronger effect = higher value
# Outline: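 Yeast cells carrying a defined DNA-repair defect were exposed to test compounds. Growth inhibition was measured relative to vehicle-treated controls.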
# [4] = NCI Yeast Anticancer Drug Screen. Data for the cln2 rad14 strain (AID 165);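 further: 0% = growth equal to vehicle treated cultures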; conditions: S. cerevisiae cln2 rad14 strain, at 50.0 µM, stronger effect = higher value
# Outline: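 Relative to vehicle controls, growth inhibition of compound-treated cln2 rad14 yeast was recorded.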
# [5] = NCI Yeast Anticancer Drug Screen. Data for the bub3 strain (AID 167); conditions: S. cerevisiae bub3 mutant strain, at 50.0 µM, stronger effect = higher value
# Outline: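 Readout: yeast growth inhibition, expressed relative to vehicle-only wells. The test organism is a mutant strain from a panel with lesions in DNA repair or checkpoint genes.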
# [6] = NCI Yeast Anticancer Drug Screen. Data for the mlh1 rad18 strain (AID 175); conditions: S. cerevisiae mlh1 rad18 strain growth inhibition; at 50.0 µM; stronger effect = higher value
# Outline: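 Test agents were incubated with a yeast strain of defined genotype (DNA damage repair defect). Inhibition of growth was derived by comparison with vehicle-exposed cultures.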
SMILES,growth inhibition [1],growth inhibition [2],growth inhibition [3],growth inhibition [4],growth inhibition [5],growth inhibition [6]
CC(C)C1=CC2=CCC3C(C)(COC(=O)CSC(C)(C)C)CCCC3(C)C2CC1 (stereo unspecified),14.2%,-2.25%,31.6%,18.6%,-1.9%,20.2%
CCC(N)(C(=O)O)C(C)C (stereo unspecified),-25.7%,-8.65%,-12.1%,-0.45%,8.4%,-3.75%
COC(=O)[C@H](Cc1c[nH]c2ccccc12)NP(=O)(OCCC#N)OCC1OC(n2cc(C)c(=O)[nH]c2=O)CC1N=[N+]=[N-] (stereo partly specified),-13.6%,-33.1%,-23.4%,-13.3%,-30.8%,-65%
NC(=O)OC1CCN(c2cccc(Cl)c2)C1 (stereo unspecified),-8.1%,-22.3%,-16.1%,23.5%,-18.8%,1.75%
COc1ccc(/C=C(\CC(=O)c2ccc(Cl)cc2)C(=O)O)cc1,-21.5%,-8.85%,6.6%,-30.6%,1%,-5.8%
Cc1cccc(N=C2NC(=O)C(CC(=O)Nc3ccccc3Cl)S2)c1 (stereo unspecified),-16.8%,-35.8%,12.8%,7.45%,0.95%,-1.55%
COc1cccc(NC(=O)C(=O)C(C(=O)c2ccccc2F)C2OC(=O)c3ccccc32)c1 (stereo unspecified),15.6%,0.95%,35.5%,18.9%,7.85%,3.85%
Nc1[nH]n(-c2ccccc2)c(=O)c1/C=N/C(=S)N=Nc1c(O)[nH]c2ccccc12,1.5%,-0.3%,41%,1.5%,9.35%,24.8%
CSc1ccc(OC(=O)Nc2cc([N+](=O)[O-])ccc2F)cc1C,16.6%,11.2%,16%,12.2%,28.8%,17.1%
CN1c2ccccc2Sc2cc(/C=C3/SC(=S)NC3=O)ccc21,1.95%,4.6%,3.55%,-19.8%,38.8%,0.15%
CCOC(=O)C(C(=O)CC)=P(c1ccccc1)(c1ccccc1)c1ccccc1,3.35%,17.4%,-20.1%,-9.4%,-9.9%,23.2%
CCCCCCC1NC(=S)N(c2ccccc2)C1=O (stereo unspecified),-12.1%,0.5%,48.5%,-5%,21.2%,-6.2%
CCCCB1OB(CCCC)OB(CCCC)O1,-1.65%,-17.8%,-6.2%,5.25%,7.15%,4.25%
Cc1ccc([N+](=O)[O-])c2c(NCCC[N+](C)(C)[O-])ccnc12,35.9%,-18.1%,20.6%,14.2%,-24.7%,4.4%
O=C(O)/C=C(/Br)c1ccccc1,-28.9%,7.9%,-13.8%,-1.55%,1.4%,-24.4%
COC(=O)c1nc(N)nc(C(=O)OC)c1C(=O)c1ccc(Cl)c(Cl)c1,-7.6%,7.15%,-18.5%,-5.05%,3.2%,10.6%
c1ccc(CCCCc2ccc(CCCCc3ccccc3)cc2)cc1,12.2%,-3.55%,-2.45%,-6.35%,-2.2%,6.1%
COCCOCOC(C)(C)CCCCl,11.3%,24%,21.9%,-5.2%,-2.1%,-20%
C=C(c1ccccc1)C1(O)CCCCC1N(C)C (stereo unspecified),-24.4%,-13.8%,0.7%,-12.3%,10.9%,12.4%
Cc1c2oc3c(C)ccc(C(=O)NCCN4CCOCC4)c3nc-2c(C(=O)NCCN2CCOCC2)c(N)c1=O,-8.1%,29.6%,37.5%,-26.5%,38.9%,15.8%
COc1cc(C)cc(OC)c1/C=C/C(=O)O,8.4%,11.1%,-8.6%,-13.6%,1.75%,2.25%

SMILES,growth inhibition [1],growth inhibition [2],growth inhibition [3],growth inhibition [4],growth inhibition [5],growth inhibition [6]
CN(N=Nc1ccc(C#N)cc1)C(C)(C)C,3.3%,-5.3%,6.5%,-5.85%,-2.35%,5.55%
CC(=O)Oc1cccc(O)c1,-1.55%,-3.65%,-15.2%,-22.5%,-4.15%,3%
C[N+]12CCCCC1CC2 (stereo unspecified),29.4%,-5.25%,-7.35%,-39.5%,-40.3%,9.85%
COc1ccccc1/C=N/Nc1nnc2c3ccccc3c3ncccc3c2n1,-28.8%,-45.8%,-22.5%,-10.8%,-8.55%,-34%
COC(=O)C1=CO[C@@H](C)[C@@H]2Cn3ccc4c5ccccc5nc-4c3C[C@H]12,2.4%,-17.4%,14%,4.5%,-3.9%,1.4%
CC(=O)NC1=NCC(CSc2nc3ccccc3s2)S1 (stereo unspecified),-8.45%,-14.3%,5.65%,-26.2%,9.7%,4.3%
CCCCCCCNc1ccc(C(=O)OCC)cc1,-1.5%,5.35%,-1.95%,8.15%,7.3%,-7.55%
CC[N+](C)(CCO)C(Cc1ccccc1)c1ccccc1 (stereo unspecified),8.5%,-3.5%,-0.1%,-16.1%,19.5%,-1.7%
CC(C)=C1C(=O)C[C@@]2(C)C[C@H]3OC3(C)CC/C=C(/C)CCC12 (stereo partly specified),14.9%,11.7%,19.8%,12.9%,30.2%,-62.5%
Nc1nnc(Cc2cccc3ccccc23)o1,-1.05%,-11.4%,-13.1%,-0.7%,-15.6%,1.1%
CC1CC(=O)NC(=O)C1,-7.25%,-4.1%,-18.8%,-13%,6.3%,-22.7%
Cc1ccc2ccccc2c1CC(=O)O,28.8%,36.6%,31.5%,31.7%,38.8%,39.2%
CCOC(=O)CCC(NC(=O)c1ccc(NCc2nc3c([nH]2)c(=O)n(C)c(=O)n3C)cc1)C(=O)OCC (stereo unspecified),1.95%,13.3%,13.6%,2.6%,-8.75%,14.4%
CC(=O)OC1=C(OC(C)=O)N(S(=O)(=O)c2ccc(C)cc2)CCc2ccccc21,31.4%,20.4%,36.6%,26.5%,6.5%,36%
CCc1ccc(NS(=O)(=O)c2ccc3ccccc3c2)cc1,96% (active),97.5% (active),96.9% (active),94.6% (active),96.5% (active),96.4% (active)
O=C1CNC(=O)N1CCCl,19.7%,-4.7%,-7.65%,6.3%,6.15%,-6.7%
c1ccc2oc(C34OC5CC(CC(C5)O3)O4)nc2c1,24.8%,13.2%,21.9%,11.1%,0.5%,10%
Cc1nc(N)sc1N=Nc1ccc(Br)cc1Br,85.2% (active),68.8%,86.8% (active),63.1%,46.9%,76.4% (active)
C=CCOC(=O)COC(=O)C(C)(C)OC(C)=O,-3.35%,10.3%,-1.7%,10.9%,12.6%,-5.9%
COc1ccc(/C=N/NC(=O)c2cnc3[nH]c(=O)n(C)c(=O)c3c2)cc1,10.7%,10.3%,30.6%,5.45%,11.2%,22.4%
